Sampled rows, rich in hits. Any-hit rate of the full collection: about 11%.
HP1b chromo inh – HP1-beta chromodomain-methylated histone interaction inhibition; P83916; AlphaScreen HP1-beta / biotin-H3K9me3 peptide binding; Potency, µM (series often up to 114 µM), inactives show top-dose activity change, negative = inhibition, usual class: inhibitors; 0.56% of 390,000 active; further: nearly all actives have a fitted effect of over 70% in size
Target sequence (P83916 whole entry, looked up): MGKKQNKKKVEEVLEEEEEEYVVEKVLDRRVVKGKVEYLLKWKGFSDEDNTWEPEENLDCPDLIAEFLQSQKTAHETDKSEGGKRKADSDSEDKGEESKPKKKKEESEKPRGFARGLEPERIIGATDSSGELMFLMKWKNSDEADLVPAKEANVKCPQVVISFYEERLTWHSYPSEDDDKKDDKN
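AlphaScreen: HP1-beta (50 nM) preformed 30 min with biotin-H3(1-18)K9me3 peptide (50 nM) in PBS pH 7.4, 0.01% Tween-20. Compound added for 30 min at RT, then streptavidin donor/nickel chelate acceptor beads (10 ug/mL) for 30 min.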
PLK1 PBD inh – PLK1 (human) polo-box domain binding inhibition; P53350; Plk1 PBD binding of FITC phosphopeptide, fluorescence polarization; Potency, µM, for the others: max response, negative = inhibition, actives largely listed as inhibitors; 2.8% of 360,000 active; further: series mostly up to about 57 µM; on the % scale 0 is the no-effect control and ±100 the full control effect; nearly all actives have a fitted effect of over 65% in size
BAZ2B inh – blocks human BAZ2B. Q9UIF8. AlphaScreen BAZ2B-H3K14Ac peptide displacement. Potency, µM (top dose mostly 114 µM), inactives show top-dose activity change, negative = inhibition, usual class: inhibitors. 4.4% of 360,000 active; further: on the % scale 0 is the no-effect control and ±100 the full control effect; nearly all actives have a fitted effect of over 60% in size
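Complex of BAZ2B and biotin-H3K14Ac (50 nM apiece) forms over 30 min at RT, then faces library compounds up to 110 uM for another 30 min; AlphaScreen beads added, 20 min dark incubation, luminescence read.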
JMJD2A Tudor inh – inhibitors of human JMJD2A Tudor domain; 4.4% of 390,000 active; Potency, µM (series often up to 114 µM), for the others: at the top dose activity change, negative = inhibition, hits mostly inhibitors; AlphaScreen JMJD2A-Tudor / H3K4me3 peptide binding; AID 504339; further: on the % scale 0 is the no-effect control and ±100 the full control effect; nearly all actives have a fitted effect of over 50% in size
G9a block – inhibitors of human histone lysine methyltransferase G9a; 8.8% of 350,000 active; AID 504332; Potency, µM (top dose mostly 102 µM), inactives show top-dose activity, negative = inhibition, most hits filed as inhibitors; G9a H3K9 monomethylation, AlphaScreen, 2 h; Q96KQ7; further: on the % scale 0 is the no-effect control and ±100 the full control effect; nearly all actives have a fitted effect of over 75% in size
Target sequence (Q96KQ7 913-1193 limits assumed): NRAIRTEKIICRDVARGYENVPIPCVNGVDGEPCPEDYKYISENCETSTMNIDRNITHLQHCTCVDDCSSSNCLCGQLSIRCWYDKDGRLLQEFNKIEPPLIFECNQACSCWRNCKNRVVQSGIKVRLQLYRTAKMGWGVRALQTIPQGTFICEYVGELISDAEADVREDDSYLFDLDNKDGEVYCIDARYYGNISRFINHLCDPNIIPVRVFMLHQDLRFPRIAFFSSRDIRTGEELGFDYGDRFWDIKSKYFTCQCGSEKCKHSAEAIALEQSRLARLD
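Quantitative HTS format: methyltransferase activity on a biotin-tagged H3K9 peptide is measured by AlphaScreen, using a rabbit anti-monomethyl-H3K9 antibody with streptavidin donor and anti-IgG acceptor beads. Final levels are 20 nM enzyme, 500 nM peptide, 20 uM SAM; 2 h RT.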
VDR inhibitor – vitamin D3 receptor (human) inhibition; VDR-SRC2-3 peptide fluorescence polarization, 2 h; 0.93% of 400,000 active; Potency, µM, without a hit: max response, negative = inhibition, hits mostly inhibitors; P11473; further: on the % scale 0 is the no-effect control and ±100 the full control effect
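FP read-out; VDR + SRC2-3 coactivator peptide; 23 nl compound by pintool; 2 h RT incubation; reagents held at 4 deg C, protected from light.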
Numbers without * were called inactive; ? = inconclusive; . = no result shown; ! = a repeat was not active; [ ] = dose if it differs, or a comment. The call rests on the fitted dose curve; in most records, active means well fitted curve in the direction sought with a large enough effect; inconclusive means small, poorly fitted or top-dose-only effect, or another doubt; inactive means no such curve, though single readings can be large; an effect the other way counts as inactive or inconclusive. Potency means the concentration at half of the fitted maximal effect.

SMILES | HP1b chromo inh | PLK1 PBD inh | BAZ2B inh | JMJD2A Tudor inh | G9a block | VDR inhibitor
CCc1ccccc1N(CC(=O)N1CCN(c2ccc(F)cc2)CC1)S(C)(=O)=O | 20% | -2% | -10% | ? | 79µM* | 1%
N#C/C(=C\c1ccc(-c2ccccc2[N+](=O)[O-])o1)C(N)=O | 20% | -4% | -3% | -13% | 2% | -1%
O=C(CC1C(=O)NCCN1Cc1cccc(F)c1)NCCCCCN1CCOCC1 (stereo not given) | 31% | -7% | -11% | -7% | 71µM* | -20%
N#Cc1c(-c2ccc(Cl)cc2)cc(-c2cccs2)nc1SCC(=O)O | -18% | 17µM* | 22µM* | 28µM* | 8.9µM* | ?
CCC(C)(C)C1CCc2c(sc(N)c2C(N)=O)C1 (stereo not given) | -11% | 0% | ? | ? | ? | ?
CCOc1ncccc1C(=O)Nc1cc(S(=O)(=O)N2CCCCC2)ccc1OC | 21%[57 µM] | -12% | 13% | -18% | 10µM* | 9%
Cc1cccc(NC(=S)NN2CCOCC2)c1C | 64% | -5% | -4% | -10%[57.1 µM] | 28%[59 µM] | -1%
O=S(=O)(c1ccc2c(c1)OCCO2)N1CCN(S(=O)(=O)c2c(F)ccc(O)c2F)CC1 | . | . | . | -14% | . | .
O=Cc1s/c(=N\S(=O)(=O)c2ccccc2)n(CCCCl)c1Cl | 38% | 4.7µM* | -16% | -17% | 45µM* | 22µM*
Cc1ccc(NC(=O)Cc2c(C(=O)O)n(C)c3ccccc23)cc1F | -21% | 24µM* | -2% | 45µM* | -1% | -17%
CCOC(=O)c1c(C)[nH]c(C(=O)COC(=O)c2ccc(F)c(S(=O)(=O)N3CCOCC3)c2)c1C | 2% | 27µM* | 18% | 17%[11.4 µM] | -6%[59 µM] | -6%
Nc1nc(NC(=O)c2ccc(Cl)cc2)nn1-c1ccccc1 | 26% | 2% | ? | -18% | 0%[59 µM] | 4%
CCN1C(=O)[C@H]2[C@H]3CN=C(SCc4ccccc4)N3[C@@](Cc3ccccc3)(C(=O)OC)[C@H]2C1=O | 21% | -20% | . | 89µM* | . | -14%
CN(Cc1ccccc1)C(=O)c1ccc2c(c1)N(Cc1ccc(Cl)cc1)C(=O)c1ccccc1S2=O (stereo not given) | 20% | . | -22% | -8% | -49%[59 µM] | -1%
Cc1ccccc1CNC(=O)c1ccccc1SCC(=O)NCc1ccco1 | 39% | -3% | -4% | -3% | 13µM* | -7%
COC(=O)c1ccccc1NC(=O)CSc1nc(N)cc(N)n1 | 28% | -16% | -6% | -11% | -12% | 5%
COCC(=O)Nc1ccc(S(=O)(=O)Nc2ncccn2)cc1 | . | . | -3% | . | 31% | .
CN1C(c2ccccc2)CC(=NO)CC1c1ccccc1 (stereo not given) | 10% | 6% | -6% | 6% | 9% | -11%
O=C(/C=C\c1ccco1)c1ccc(NC(=O)c2ccco2)cc1 | ? | -26% | 45µM* | 50µM* | 22µM* | -9%
O=C(CNc1ccccc1)N/N=C/c1cn(-c2ccccc2)nc1-c1ccccc1 | 10% | -16% | -6% | -20% | -4%[59 µM] | 4%
COc1ccc(/C=C2/SC(=S)N(Cc3ccccc3)C2=O)cc1O | -5% | -1% | -7% | ? | 22% | 13%
CC(=O)c1ccc(NC(=O)c2ccc(C)c(S(=O)(=O)N3CCOCC3)c2)cc1 | 28% | -10% | 2% | -21% | -2% | 2%
Nc1cc(=O)[nH]c(SCC(=O)Nc2cccc([N+](=O)[O-])c2)n1 | 60% | -16% | -8% | -11% | 28%[12.7 µM] | -6%
Cc1ccc(Nc2nc3ccccc3o2)cc1F | -3% | 3µM* | 16% | 11µM* | 6% | ?

Source: PubChem BioAssay
